Potency and affinity values are given separately. The source made the active and inactive calls. No rule for the calls is given here.
target: Plasmodium falciparum protein kinase 6 (PK6, PF3D7_1337100) (UniProt Q8IDW1); assay: PfPK6 kinase inhibitors, biochemical, TCAMS library (AID 1159586); details: recombinant PfPK6, Kinase-Glo ATP depletion luminescence
Sequence (Q8IDW1 1-305): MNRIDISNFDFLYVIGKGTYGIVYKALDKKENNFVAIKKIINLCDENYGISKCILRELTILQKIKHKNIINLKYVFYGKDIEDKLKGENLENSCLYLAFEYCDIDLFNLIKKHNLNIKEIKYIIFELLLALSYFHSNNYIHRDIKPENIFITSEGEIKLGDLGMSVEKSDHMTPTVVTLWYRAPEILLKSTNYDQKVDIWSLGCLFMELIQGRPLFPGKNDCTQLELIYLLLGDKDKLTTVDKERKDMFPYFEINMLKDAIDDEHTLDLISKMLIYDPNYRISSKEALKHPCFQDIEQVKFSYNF

outcome, inactive:
COc1ccc(OCCn2cc(C(=O)c3ccco3)c3ccccc32)cc1
COc1ccc(CN2CCC(NCc3cccc(C(F)(F)F)c3)CC2)cc1
C=CCN1C(=O)CN(S(=O)(=O)c2ccc(-n3nc(C)cc3C)cc2)C1=S
CN(C)CCCOc1cc(NC(=O)Nc2ccc(-c3ccncc3)c3ccccc23)ccc1I
CCOC(=O)c1ccc(N2CCN(c3cc(C)ccc3C)CC2)c(NC(=O)Nc2ccc(Cl)c(Cl)c2)c1
O=S(=O)(c1ccccc1Cl)N1CCCCC(c2ccc(C(F)(F)F)cc2)=N1
COc1ccc(CC2(c3ccc(F)cc3)N=C(N)N(CCCc3cccnc3)C2=O)cc1 (stereo not given)
O=C(NC1CCCCC1)N(CCCn1ccnc1)Cc1csc(-c2ccc(CNCc3ccccc3)cc2)n1
CCC(CC)NCc1c(O)ccc2c(CNC(CC)CC)c(O)ccc12
O=S(=O)(Nc1cccc(CCN2CCCCC2CCN2CCCC2)c1)c1cccc2ccccc12 (stereo not given)
CC(C)[C@H](NC(=O)c1c(CN2CCC(N3CCCCC3)CC2)c(-c2ccccc2)nc2cc(O)ccc12)c1ccccc1
COc1cc(NC(=O)c2sc(-c3ccc(Cl)cc3)cc2Cl)ccc1OCCN1CCCC1
COc1cc2nc(N3CCC(CNC(=O)c4cccc5cccnc45)CC3)nc(N)c2cc1OC
CNc1ccc(CNCc2ccc(-c3ccc(-c4nc5ccc(C(F)(F)F)cc5[nH]4)s3)cc2)cc1
COc1ccc(CN(C)CCCc2ccc(NC(=O)c3cccc4c(=O)c5cccc(F)c5[nH]c34)cc2)cc1OC

Source: PubChem BioAssay
